The values that follow come from PubChem BioAssay (NCI).

Test systems include NCI-H23 lung; NCI-H226 lung; NCI-H322M lung; HOP-62 NSCLC; NCI-H460 lung; HOP-92 NSCLC; NCI-H522 lung; A549/ATCC NSCLC; 786-0 renal; COLO 205 colon; DU-145 prostate; K-562 leukemia; MALME-3M melanoma; MDA-MB-231 breast; RXF 393 renal; SF-268 CNS; SF-295 CNS; SF-539 CNS; UACC-257 melanoma; M14 melanoma.
What all share (test): NCI-60 one-dose screen, 48 h (100 = growth as untreated, 0 = no growth, -100 = all killed)
Holding throughout (conditions): 10 µM unless noted

Compounds without any hit were thinned out: in the full panel of roughly 83,000, 20% have a hit.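 Step 1: grow cells in 96-well plates. Step 2: add test compound at a single concentration. Step 3: incubate 48 h. Step 4: record percent growth.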 Values without a mark were called inactive. Calls of active or inactive are those of the source. How the source made its calls: active means growth percent below 10; inactive means the rest.

As to `O=C(CCCCCCN1CC(=O)N2[C@@H](C3CC3)c3[nH]c4ccccc4c3C[C@H]2C1=O)NO`, the growth is 66.4% in the experiment on NCI-H23 lung; 95% in the experiment on NCI-H226 lung; 74.6% in the experiment with NCI-H322M lung; 69.6% in the experiment on HOP-62 NSCLC; 74.5% in the experiment on NCI-H460 lung; 53.4% in the experiment on HOP-92 NSCLC. Further, the growth is 24.4% in the experiment with NCI-H522 lung; 99% with A549/ATCC NSCLC; 108% in the experiment with 786-0 renal; 98% in the experiment on COLO 205 colon; 70.9% in the experiment on DU-145 prostate; 21.5% in the experiment on K-562 leukemia. The growth in the experiment with MALME-3M melanoma was 10.1%; with MDA-MB-231 breast, 83.7%; in the experiment with RXF 393 renal it was 76.5%; with SF-268 CNS, 93.6%; in the experiment with SF-295 CNS, 74.9%; in the experiment with SF-539 CNS, 60.7%. Besides, the results for the growth in the experiment with UACC-257 melanoma and with M14 melanoma were 41.9% and 60.2%, respectively.
For `CN1CCN(c2ccc(Nc3nc(NCCNC(=O)c4ccc(F)cc4)c4sccc4n3)cc2)CC1`, the growth in the experiment with NCI-H23 lung was 74.2%; in the experiment on NCI-H226 lung, 91.1%; in the experiment with NCI-H322M lung, 81.7%; in the experiment on HOP-62 NSCLC, 99.4%; with NCI-H460 lung it was 84.5%; in the experiment on HOP-92 NSCLC, 50.1%. Further, the growth was 68.1% in the experiment on NCI-H522 lung; 77.9% in the experiment on A549/ATCC NSCLC; 52.3% in the experiment on 786-0 renal; 44.3% in the experiment on COLO 205 colon; 87.8% in the experiment on DU-145 prostate; 19.8% in the experiment with K-562 leukemia. The growth is -54.2% (active) in the experiment on MALME-3M melanoma; 59.4% in the experiment with MDA-MB-231 breast; 14.1% in the experiment with RXF 393 renal; 73.8% in the experiment with SF-268 CNS; 61% with SF-295 CNS; -64.7% (active) with SF-539 CNS. For the same compound, the growth in the experiment with UACC-257 melanoma is 0.258% (active); in the experiment with M14 melanoma it was -10.1% (active).
`C=C(C)[C@@H]1CC[C@]2(COCCCNCCCN)CC[C@]3(C)[C@H](CC[C@@H]4[C@@]5(C)CC[C@H](O)C(C)(C)[C@@H]5CC[C@]43C)[C@@H]12`: the growth was -64.7% (active) with NCI-H23 lung; 4.38% (active) in the experiment on NCI-H226 lung; -90.2% (active) in the experiment with NCI-H322M lung; -51.3% (active) in the experiment with HOP-62 NSCLC; -77.3% (active) with NCI-H460 lung; -76.2% (active) in the experiment on HOP-92 NSCLC. Also, the growth was -54.6% (active) in the experiment on NCI-H522 lung; -48.7% (active) in the experiment with A549/ATCC NSCLC; -81.3% (active) with 786-0 renal; -65.9% (active) with COLO 205 colon; -80.8% (active) in the experiment with DU-145 prostate; -9.9% (active) in the experiment on K-562 leukemia. The growth in the experiment with MALME-3M melanoma was -83.8% (active); in the experiment with MDA-MB-231 breast, -86.3% (active); in the experiment on RXF 393 renal, -90.9% (active); in the experiment on SF-268 CNS, -57.9% (active); in the experiment on SF-295 CNS, -85.2% (active); in the experiment with SF-539 CNS it was -96.2% (active). In addition, the growth is -0.281% (active) in the experiment with UACC-257 melanoma and -90.3% (active) with M14 melanoma.
Regarding `CC(C)NC(=O)c1cc(-c2ccc(NC(=O)Nc3ccc(F)cc3)cc2)nc2cccnc12`, the growth with NCI-H23 lung was 99.4%; with NCI-H226 lung, 99.1%; in the experiment with NCI-H322M lung, 104%; in the experiment with HOP-62 NSCLC it was 101%; in the experiment with NCI-H460 lung, 104%; in the experiment with HOP-92 NSCLC, 96.7%. For the same compound, the growth is 96.8% in the experiment with NCI-H522 lung; 104% in the experiment on A549/ATCC NSCLC; 97.1% in the experiment with 786-0 renal; 114% with DU-145 prostate; 110% in the experiment on K-562 leukemia; 118% in the experiment on MALME-3M melanoma. Further, the growth in the experiment on MDA-MB-231 breast was 97.8%; with RXF 393 renal, 123%; with SF-268 CNS, 109%; in the experiment on SF-295 CNS it was 97.7%; with SF-539 CNS, 102%; with UACC-257 melanoma, 102%. In addition, in the experiment on M14 melanoma, the growth was 102%.
Turning to `N#C/C(=C\c1ccc(-c2ccc(Cl)cc2)o1)C(=O)Nc1ncc(Cc2ccc(Br)cc2)s1`, the growth in the experiment on NCI-H23 lung was -30.6% (active); with NCI-H226 lung, 40.3%; in the experiment with NCI-H322M lung, 19.1%; in the experiment with HOP-62 NSCLC it was 5.97% (active); in the experiment with NCI-H460 lung it was -78.1% (active); in the experiment with HOP-92 NSCLC, 8.49% (active). Besides, the growth in the experiment on NCI-H522 lung was 4.79% (active); with A549/ATCC NSCLC it was -53% (active); with 786-0 renal, 23.4%; in the experiment with DU-145 prostate, 9.81% (active); in the experiment with K-562 leukemia, 42.7%; in the experiment on MALME-3M melanoma it was -34.1% (active). Further, the growth in the experiment with MDA-MB-231 breast is 3.41% (active); with RXF 393 renal, 33.1%; with SF-268 CNS, 33.2%; with SF-295 CNS, -2.23% (active); in the experiment with SF-539 CNS it was 1.63% (active); with UACC-257 melanoma, 46.6%. In addition, in the experiment with M14 melanoma, the growth was 10.2%.
With `O=c1c2cc(-c3ccc(F)cc3F)ccc2n(O)c(=O)n1-c1cccc(C(F)(F)F)c1`, the growth in the experiment on NCI-H23 lung is -2.77% (active); with NCI-H226 lung, 14.3%; in the experiment with NCI-H322M lung, 5.99% (active); with HOP-62 NSCLC it was -9.23% (active); in the experiment on NCI-H460 lung, 6.68% (active); with HOP-92 NSCLC it was -30% (active). Also, the growth in the experiment on NCI-H522 lung is -14.2% (active); in the experiment with A549/ATCC NSCLC it was 6.74% (active); with 786-0 renal, 30.9%; in the experiment on COLO 205 colon, 73.9%; with DU-145 prostate, 25.5%; in the experiment on K-562 leukemia, 3.41% (active). The growth was -12.2% (active) in the experiment with MALME-3M melanoma; -10.3% (active) with MDA-MB-231 breast; 3.38% (active) with RXF 393 renal; 17.4% with SF-268 CNS; -11.2% (active) in the experiment with SF-295 CNS; 21.1% with SF-539 CNS. For the same compound, the growth is -8.3% (active) with UACC-257 melanoma and 17.6% in the experiment with M14 melanoma.
Consider `C#CCOc1ccc(-c2csc(NC(=O)C=C)n2)cc1NS(=O)(=O)c1cccc2c(N(C)C)cccc12`, for which the growth in the experiment on NCI-H23 lung is 56.4%; in the experiment on NCI-H226 lung it was 33.1%; in the experiment on NCI-H322M lung, 87.6%; with HOP-62 NSCLC it was 93.2%; in the experiment with NCI-H460 lung, 81.2%; in the experiment on HOP-92 NSCLC, 0.234% (active). Besides, the growth in the experiment with NCI-H522 lung was 29.9%; in the experiment on A549/ATCC NSCLC, 65.4%; with 786-0 renal, 8.71% (active); with DU-145 prostate, 44.6%; in the experiment with K-562 leukemia, 9.26% (active); in the experiment on MALME-3M melanoma, 62.5%. Besides, the growth with MDA-MB-231 breast is 31.7%; in the experiment with RXF 393 renal it was -6.3% (active); in the experiment with SF-268 CNS, 64.7%; in the experiment with SF-295 CNS it was 66.8%; in the experiment with SF-539 CNS, 3.55% (active); with UACC-257 melanoma, 68.6%. The growth in the experiment with M14 melanoma was 31.9%.
`CCCCCCOC(=O)c1cc(-c2ccc(F)cc2)nc2ccccc12`: the growth in the experiment with NCI-H23 lung is 90.3%; with NCI-H226 lung, 91.2%; in the experiment with NCI-H322M lung, 94.9%; in the experiment with HOP-62 NSCLC, 94.4%; with NCI-H460 lung it was 103%; with HOP-92 NSCLC, 65.9%. The growth is 82.8% with NCI-H522 lung; 101% in the experiment with A549/ATCC NSCLC; 107% with 786-0 renal; 105% with DU-145 prostate; 101% with K-562 leukemia; 97.1% in the experiment with MALME-3M melanoma. Further, the growth in the experiment on MDA-MB-231 breast was 85.6%; in the experiment on RXF 393 renal it was 96.8%; with SF-268 CNS, 96.1%; in the experiment on SF-295 CNS, 98%; in the experiment with SF-539 CNS it was 99.9%; with UACC-257 melanoma it was 99.1%. For the same compound, in the experiment on M14 melanoma, the growth was 96.9%.
